Assay outcomes: PubChem, The Scripps Research Institute Molecular Screening Center
FBW7 act = activators of human E3 ligase FBW7; Q969H0; AlphaScreen FBW7–phospho-cyclin E peptide binding, activator screen; AID 1259310; normalized activity (activation), % at 26.1 µM; 650,000 tested, 0.13% active; in the data active means normalized activity above about 1.9%;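 further: purified mutant Fbw7 with reduced substrate affinity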
GPR151 activ = activates the human receptor GPR151. Q8TDV0. PathHunter beta-arrestin GPR151 cells, luminescence. activation, % at 11.2 µM. 650,000 tested, 1% active; in the data active means activation above about 4.9%;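 further: 0% = median of compound wells and 100% = cells with positive control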
TEAD-YAP block = TEAD-YAP interaction inhibition; HEK-TIYL cells, TEAD-Gal4/YAP UAS-luciferase luminescence; inhibition, % at 9.12 µM; 640,000 tested, 1.4% active; in the data active means inhibition above about 32%;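 further: 0% = median of test compound wells and 100% = reference inhibitor wells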
MITF primary = human MITF inhibition, primary screen | O75030 | AlphaScreen MITF homodimerization, bead proximity signal | inhibition, % at 2.6 µM | 650,000 tested, 0.91% active | AID 1259374; in the data active means inhibition above about 50%;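 further: 0% = vehicle wells with protein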
Target sequence (O75030 whole entry, looked up): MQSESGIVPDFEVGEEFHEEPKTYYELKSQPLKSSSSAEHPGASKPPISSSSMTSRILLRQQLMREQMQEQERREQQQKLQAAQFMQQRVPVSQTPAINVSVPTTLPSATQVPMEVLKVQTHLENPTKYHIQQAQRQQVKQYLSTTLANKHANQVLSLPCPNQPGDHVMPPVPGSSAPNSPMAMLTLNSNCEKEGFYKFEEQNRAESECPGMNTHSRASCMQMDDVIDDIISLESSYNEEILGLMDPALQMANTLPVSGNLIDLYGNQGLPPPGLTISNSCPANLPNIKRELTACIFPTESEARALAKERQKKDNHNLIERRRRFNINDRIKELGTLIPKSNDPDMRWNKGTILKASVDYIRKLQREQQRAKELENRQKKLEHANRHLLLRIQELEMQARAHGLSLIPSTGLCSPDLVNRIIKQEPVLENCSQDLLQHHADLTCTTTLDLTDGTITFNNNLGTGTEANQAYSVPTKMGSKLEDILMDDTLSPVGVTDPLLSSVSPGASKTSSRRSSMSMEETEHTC
GPR151 conf act = confirmation of human GPR151 activators; activation, % at 11.2 µM; AID 1508609; 6,700 tested, under 10 active; GPR151 PathHunter beta-arrestin cells, luminescence, 90 min; % of EA-reagent control over plate median; shares compounds with GPR151 activ;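 active means mean percent activation across replicates above the confirmation screen cutoff of 4.91%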
GPR119 ag = activates human GPR119 in a GPR151 counter-screen; activation, % at 11.2 µM; 6,700 tested, 0.3% active; shares compounds with GPR151 activ; GPR119 PathHunter beta-arrestin cells, luminescence, 90 min; 0 = compound-well median, 100 = enzyme-acceptor control;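 active means mean percent activation in the counterscreen above 29.09%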;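 further: counterscreen on off-target GPR119 to flag nonselective hits from the GPR151 activator screen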
* marks the source's active call; other numbers are inactive results; nt = not tested or not shown; ! = not confirmed by another sample. The list is not random: actives were taken first. Their share in the collection is about 3.4%.

SMILES	FBW7 act	GPR151 activ	TEAD-YAP block	MITF primary	GPR151 conf act	GPR119 ag
O=C(NCCn1cc(SCc2ccc(Br)cc2)c2ccccc21)c1ccc(F)cc1	0	5.0*	3	1	0	-5
O=C(NNC(=O)c1cccc(Cl)c1)Nc1ccccc1	0	-1	-2	-1	nt	nt
CCC(C)NCCOCCOc1ccccc1 (stereo not given)	0	-2	4	-9	nt	nt
O=C(O)c1cc(-c2ccc(O)c(O)c2)nc2n[nH]c(-c3ccc(F)cc3)c12	0	0	1	20	nt	nt
CCOCCCNC(=O)c1ccc2c(c1)nc(C)n2-c1ccc(CC)cc1	1	1	13	12	nt	nt
COc1ccccc1NC(=O)Nc1cccn(Cc2ccccc2Cl)c1=O	0	1	3	4	nt	nt
CC1(C)C2CCC1(C)C(Nc1ccc(N)c([N+](=O)[O-])c1)(S(=O)(=O)O)C2[n+]1ccccc1 (stereo not given)	0	5.6*	0	4	-1	-8
CCC(C)(C)n1nnnc1CN(Cc1cccnc1)Cc1ccccc1Cl	0	-1	6	-15	nt	nt
O=C(O)c1ccc2nc(N3CCCCC3)sc2c1	0	-6	-19	0	nt	nt
CCOC(=O)c1cc(C(=O)NNC(=O)C(C)N2C(=O)c3ccccc3C2=O)c(C)nc1C (stereo not given)	0	0	-10	2	nt	nt
CCOC(=O)N1CCN(C(=O)CCc2nnc(-c3ccsc3)o2)CC1	0	-1	-14	8	nt	nt
COc1ccc(CCNc2nc(-c3c(C)nn(C)c3C)ncc2C)cc1	0	2	3	11	nt	nt
Cc1ccc(-n2cnnn2)c(S(=O)(=O)N2CCOCC2)c1	0	5.4*	6	1	0	6
CC(=O)Nc1ccc(NC(=O)c2oc3cc(C)c(C)cc3c2C)cc1	0	23*	-10	1	0	0
CC(C)(C)C(=O)COC(=O)c1ccc(S(C)(=O)=O)c([N+](=O)[O-])c1	0	1	2	4	nt	nt
COc1ccccc1C(=O)Nc1ccc2nc(SCC(C)=O)sc2c1	0	1	-43	6	nt	nt
Fc1ccccc1/C=N\Nc1nc2ccccc2o1	1	11*	-48	21	-1	-12
COC1C(OC(N)=O)C(O)C(Oc2ccc3c(O)c(NC(=O)c4ccc(O)c(CC=C(C)C)c4)c(=O)oc3c2C)OC1(C)C (stereo not given)	0	6.6*!	1	-2	0	-1
Cc1cc(=O)oc2cc(OCC(=O)OCC(=O)Nc3ccc4c(c3)OCCO4)ccc12	0	-1	-5	11	nt	nt
O=C(COc1ccc(Br)cc1)Nc1ncc(Cc2ccc(F)cc2)s1	0	6.2*	6	5	0	11
O=c1c2c(-c3ccc(Cl)cc3)csc2nc2c3ccccc3c(N3CCOCC3)nn12	1	-1	7	5	nt	nt
O=C(CN1CC(=O)Oc2ccccc21)NCC1CCCO1 (stereo not given)	0	13*	-18	3	-1	-9
c1ccc(CN2CCN(Cc3nnnn3Cc3cccs3)CC2)cc1	0	5.9*	2	10	0	-3
Cc1cc(C)cc(CC(CC(=O)O)C(=O)O)c1 (stereo not given)	0	0	6	-17	nt	nt
Cc1ccc(CNC(=O)c2nnc(Cc3cccc(Cl)c3)o2)cc1	0	7.4*	3	-2	0	5
SMILES	FBW7 act	GPR151 activ	TEAD-YAP block	MITF primary	GPR151 conf act	GPR119 ag
O=C(CCS(=O)(=O)c1cc2c(cc1Cl)NC(=O)CO2)Nc1ccc(F)cc1F	0	5.5*	-3	7	-1	-14
CCN1CCC(NC(C)c2ccc(OC)cc2)CC1 (stereo not given)	0	2	2	6	nt	nt
Cc1onc(-c2ccccc2)c1C(=O)Nc1sc2c(c1C#N)CCC(C)C2 (stereo not given)	0	0	10	11	nt	nt
CC1(C)CC(=O)C2=C(C1)NC1=C(C(=O)c3ccccc31)C2c1cc(Br)ccc1O (stereo not given)	0	0	12	23	nt	nt
O=C(Cn1c(-c2cccnc2)nc2ccccc21)NCc1ccccc1Cl	0	5.6*	-8	7	0	2
COC(=O)c1cnc(Nc2ccc(C(F)(F)F)cc2)c2ccccc12	0	-1	5	4	nt	nt
CS(=O)(=O)Nc1ccccc1Oc1ccccc1	0	7.9*	-1	2	0	-4
O=C(Cc1ccc(Cl)cc1Cl)N1CCN(c2ccc(O)cc2)CC1	1	5.2*	-7	4	0	-3
CCOC(=O)c1c(NC(=O)COc2c(F)c(F)cc(F)c2F)sc2c1CCCC2	1	5.0*	8	13	1	9
COc1cc(Nc2nc(Nc3ccncc3)nc3c2ncn3C2CCCCC2)cc(OC)c1OC	0	6.1*	5	3	0	0
CCCC(=O)Oc1coc(CSc2nnc(NC(=O)C3CC3)s2)cc1=O	0	5.4*	14	11	-1	-4
CC(=O)C1=C(C)Nc2ncnn2C1c1cccc([N+](=O)[O-])c1 (stereo not given)	0	1	2	-15	nt	nt
Cc1ccc(N2CC(NC(=O)Nc3nccs3)CC2=O)cc1 (stereo not given)	0	2	5	8	nt	nt
CCC(=O)NC(c1nnc2n1CCN(Cc1c(OC)cccc1OC)CC2)C(C)C (stereo not given)	0	-1	-1	-3	nt	nt
CCOc1ccc(C2Nc3ccccc3-c3nnc(SCc4ccccc4F)nc3O2)cc1OC (stereo not given)	0	5.8*	-3	10	0	15
O=C(N/N=C/c1ccc(F)cc1)c1ccccc1[N+](=O)[O-]	0	7.0*	4	8	-1	-8
CCCSc1nnc2c(n1)OC(c1ccc(SC)cc1)Nc1ccccc1-2 (stereo not given)	0	5.6*	-60	3	0	5
COc1ccc(CN2C[C@@H]3C[C@@H](c4ccc5nonc5c4)N4CCC[C@@]34C2=O)cc1	0	5.4*	0	17	0	4
COc1ccc(-c2noc(COc3ccc4c(c3)OCO4)n2)cc1	1	5.1*	3	9	0	-1
NC(=O)C1CCN(CC(=O)Nc2ccc(N3CCOCC3)cc2)CC1	0	5.9*	9	2	0	7
COc1ccc(C(CC(=O)O)NC(=O)c2ccc(OC)c(Br)c2)cc1 (stereo not given)	0	-1	-1	8	nt	nt
COc1ccc(NCC(=O)NN=C2CCCC2)cc1	0	2	16	13	nt	nt
O=c1c2c(-c3ccccc3)csc2ncn1Cc1ccc([N+](=O)[O-])cc1	0	5.6*	4	20	-1	-3
CCc1ccccc1NC(=O)CCC(=O)OCC(=O)c1ccc(Cl)cc1	0	8.7*	11	10	0	-6
O=C(CSc1ccc2nnc(-c3cccc(F)c3)n2n1)NC1CCCC1	1	2	-24	-4	nt	nt
